Common to all, as to test: qHTS profiling for inhibitors of Plasmodium falciparum proliferation (AID 504749); further: nearly all actives have a fitted effect of over 60% in size
Holding throughout (conditions): P. falciparum in erythrocytes, SYBR Green DNA, 72 h; series mostly up to 28.7 µM
In general terms: In qHTS, concentration-response curves come from the screen itself.

One assay deals with DIV14. An outline of the steps:
(§1)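 Infected RBCs, 0.3% parasitemia/2.5% Hct final; cpd 72 h, 37 C, 5% CO2; lysis buffer with saponin/triton/SYBR Green I, o/n RT dark; FI 485/535; norm. to artemisinin (0.29 uM) and DMSO.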

The next assay relates to DIV17. The procedure, abridged: as §1
Another assay relates to DIV30. The procedure, abridged:
as §1

For a further assay, the system named is Dd2. An outline of the steps: as §1
Another assay deals with ECU. An outline of the steps: as §1
For the next assay, the system named is FAB9. The procedure, abridged:
as §1

For the next assay, the system named is GB4. The procedure, abridged:
as §1

A further assay relates to HB3. The procedure, abridged: as §1
The subject of another assay is ICS. An outline of the steps: as §1
The next assay concerns JCK. The procedure, abridged:
as §1

The values that follow come from PubChem BioAssay (NCATS).

Inconclusive results are not listed. Calls of active or inactive are those of the source. The call rests on the fitted dose curve; in most records, active means well fitted inhibition curve with a large enough effect; inconclusive means small, poorly fitted or top-dose-only effect; inactive means flat fitted curve, though single readings scatter.
Potency means the concentration at half of the fitted maximal effect.

In the case of `COc1c2c(cc3c1OCO3)CCN(C)C2`, the Potency entry with DIV14, in the assay on DIV17, in the assay on DIV30, with Dd2, with ECU and with FAB9 was “inactive” in each case. Moreover, the Potency result in the assay with GB4, in the assay on HB3, with ICS and in the assay on JCK was “inactive” throughout.

Turning to `CCC1(c2ccccc2)C(=O)N(COC)C(=O)N(COC)C1=O`, the Potency entry in the assay on DIV14, with DIV17, in the assay on DIV30, in the assay with Dd2, in the assay on ECU and in the assay with FAB9 was “inactive” each time. Further, the Potency entry in the assay on GB4, with HB3, with ICS and with JCK was “inactive” throughout.

Consider `Clc1ccc2c(c1)C(c1ccccc1)=NCc1nncn1-2`, for which the Potency entry in the assay on DIV14, with DIV17, with DIV30, with Dd2, in the assay on ECU and in the assay with FAB9 was “inactive” in each case. The Potency entry in the assay with GB4, in the assay on HB3, with ICS and with JCK was “inactive” in each case.

As to `O=C(O)CCCc1ccc(N(CCCl)CCCl)cc1`, the Potency entry in the assay with DIV14, in the assay on DIV17, with DIV30, with Dd2, with ECU and in the assay with FAB9 was “inactive” each time. Further, the Potency result with GB4, in the assay with HB3, with ICS and with JCK was “inactive” throughout.

Consider `CN1C(=O)NC(=O)C(C)(C2=CCCCC2)C1=O` (stereo not given), for which the Potency entry in the assay on DIV14, in the assay on DIV17, with DIV30, with Dd2, in the assay on ECU and in the assay on FAB9 was “inactive” in each case. In addition, the Potency entry with GB4, in the assay on HB3, in the assay with ICS and in the assay with JCK was “inactive” throughout.

In the case of `CCCCCCC(=O)CCCCCC/C=C/C[C@@H](O)[C@H](O)[C@@](N)(CO)C(=O)O`, the Potency entry with DIV14, in the assay on DIV17, in the assay on DIV30, with Dd2, in the assay with ECU and with FAB9 was “inactive” in each case. In addition, the Potency result in the assay with GB4, in the assay with HB3, in the assay on ICS and in the assay with JCK was “inactive” in each case.

Take `CN1C(=O)CCS(=O)(=O)C1c1ccc(Cl)cc1` (stereo not given): the Potency entry with DIV14, with DIV17, in the assay on DIV30, in the assay on Dd2, with ECU and in the assay on FAB9 was “inactive” in each case. Also, the Potency entry with GB4, in the assay on HB3, in the assay with ICS and in the assay with JCK was “inactive” throughout.

For `Cc1ncsc1CCCl`, the Potency result with DIV14, in the assay with DIV17, with DIV30, in the assay with Dd2, with ECU and in the assay on FAB9 was “inactive” in each case. Besides, the Potency entry with GB4, in the assay with HB3, in the assay with ICS and in the assay on JCK was “inactive” each time.

Turning to `C[C@]12CC[C@@H]3c4ccc(OC(=O)N(CCCl)CCCl)cc4CC[C@H]3[C@@H]1CC[C@@H]2O`, the Potency entry with DIV14, in the assay on DIV17, in the assay on DIV30, in the assay on Dd2, in the assay with ECU and with FAB9 was “inactive” throughout. For the same compound, the Potency entry with GB4, in the assay with HB3, in the assay with ICS and in the assay with JCK was “inactive” throughout.

For `CCC(C)(C)c1ccc(O)cc1`, the Potency entry in the assay on DIV14, in the assay on DIV17, with DIV30, with Dd2, with ECU and with FAB9 was “inactive” each time. The Potency entry with GB4, with HB3, in the assay with ICS and with JCK was “inactive” each time.

Regarding `C[C@](O)(CS(=O)(=O)c1ccc(F)cc1)C(=O)Nc1ccc(C#N)c(C(F)(F)F)c1`, the Potency result in the assay with DIV30, with Dd2, in the assay with FAB9, in the assay on GB4, with HB3 and in the assay with ICS was “inactive” each time. Also, in the assay on JCK, the Potency result was “inactive”.

With `COc1ccc2c(c1)C13CCCC[C@@H]1C(C2)N(C)CC3` (stereo not given in full), the values for the Potency in the assay on DIV14, in the assay on DIV17 and in the assay with Dd2 were 2.69 µM (active), 3.01 µM (active) and 5.62 µM (active), respectively. The Potency entry in the assay on FAB9, in the assay on HB3 and in the assay with JCK was “inactive” in each case.

`Nc1nc(N)nc(NC2CC2)n1`: the Potency entry in the assay with DIV14, in the assay on DIV17, in the assay with DIV30, in the assay on Dd2, in the assay on ECU and in the assay on FAB9 was “inactive” throughout. The Potency result with GB4, in the assay on HB3, in the assay with ICS and in the assay on JCK was “inactive” each time.

With `NC(=O)c1cc([N+](=O)[O-])cc([N+](=O)[O-])c1`, the Potency entry in the assay with DIV30, with Dd2, in the assay with ECU, in the assay on FAB9 and in the assay with HB3 was “inactive” in each case.

Turning to `O=C1OC(c2ccc(O)c(S(=O)(=O)O)c2)(c2ccc(O)c(S(=O)(=O)O)c2)c2c(Br)c(Br)c(Br)c(Br)c21`, the Potency result in the assay on DIV14, in the assay with DIV17, with DIV30, in the assay with Dd2, in the assay with ECU and in the assay on FAB9 was “inactive” each time. Also, the Potency entry in the assay with GB4, in the assay with HB3, with ICS and in the assay on JCK was “inactive” throughout.

Consider `CC(C)=CC1C(C(=O)OCN2C(=O)C3=C(CCCC3)C2=O)C1(C)C` (stereo not given), for which the Potency result with DIV14, with DIV17, with DIV30, in the assay on Dd2, in the assay with ECU and with FAB9 was “inactive” in each case. Further, the Potency entry in the assay on GB4, in the assay on HB3, in the assay on ICS and in the assay with JCK was “inactive” throughout.

For the compound `C[C@]12CCC(=O)C=C1CC[C@@H]1[C@@H]2CC[C@]2(C)C(=O)CC[C@@H]12`, the Potency entry with DIV14, in the assay on DIV30, with Dd2, with FAB9, in the assay with GB4 and in the assay on HB3 was “inactive” in each case. The Potency entry in the assay with ICS and in the assay on JCK was “inactive” in each case.

For `Clc1ccc(C(c2ccc(Cl)cc2)C(Cl)(Cl)Cl)cc1`, the Potency entry in the assay on Dd2, in the assay on ECU, in the assay with FAB9, in the assay on HB3 and with JCK was “inactive” throughout.

`CC(C)c1cccc(C(C)C)c1O`: the Potency entry in the assay on DIV17, in the assay with DIV30, with Dd2, with ECU, in the assay with FAB9 and in the assay on HB3 was “inactive” in each case. Moreover, the Potency result in the assay on ICS and with JCK was “inactive” throughout.

For `CNC(C)(C)Cc1ccccc1`, the Potency result in the assay with DIV14, in the assay with DIV17, in the assay on DIV30, in the assay with Dd2, with ECU and in the assay with FAB9 was “inactive” in each case. For the same compound, the Potency entry in the assay on GB4, in the assay with HB3, with ICS and with JCK was “inactive” in each case.

Consider `CCCCCCCCCC(=O)O[C@H]1CC[C@H]2[C@@H]3CCC4=CC(=O)CC[C@@H]4[C@H]3CC[C@]12C`, for which the Potency result with DIV14, in the assay with DIV17, in the assay on DIV30, in the assay with ECU, with FAB9 and with GB4 was “inactive” throughout. The Potency entry in the assay on HB3 and in the assay with JCK was “inactive” throughout.

Take `C=CCN1C[C@H](C)N([C@H](c2ccc(C(=O)N(CC)CC)cc2)c2cccc(OC)c2)C[C@H]1C`: the Potency entry in the assay on DIV30 and with JCK was “inactive” in each case. In addition, the Potency with Dd2 is 11.2 µM (active); with ICS it was 12.6 µM (active).

In the case of `CC(C)(C)NCC(O)c1ccccc1Cl` (stereo not given), the Potency with DIV14 is 8.49 µM (active); in the assay with DIV17 it was 6.01 µM (active); in the assay with Dd2 it was 11.2 µM (active); in the assay on GB4 it was 13.5 µM (active); with ICS, 7.08 µM (active). For the same compound, the Potency entry in the assay on FAB9 and in the assay with JCK was “inactive” each time.

With `O=C(N/N=C/c1ccc([N+](=O)[O-])o1)c1cc([N+](=O)[O-])cc([N+](=O)[O-])c1O`, the Potency result in the assay on DIV14 was “inactive”. Moreover, the Potency in the assay on HB3 was 1.58 µM (active).
